Data from PubChem BioAssay AID1508622 (National Center for Advancing Translational Sciences (NCATS), 2021).
Unmarked numbers belong to inactive results. The source made the active and inactive calls. Calls come from the whole dose curve; as a rule, active = well fitted activation curve with a large enough effect; inconclusive = small, poorly fitted or top-dose-only effect; inactive = no such curve, though single readings can be large or run the other way.

assay: Confirmatory qHTS for Identification of Small Molecule Activators of Huntingtin-Antisense Promoter Activity; conditions: HEK293 HTT-AS promoter firefly luciferase reporter, 24 h; series mostly up to 57.5 µM; activity change, positive = activation: at the top concentration
Method in brief: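 Plated reporter HEK293 cells (24 h) received library compounds at up to 57.5 uM final or 50 uM PTC124, incubated 24 h at 37C; firefly luciferase luminescence was then recorded with Dual-Glo reagent.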
Potency is the fitted concentration of half-maximal effect.

Structure (SMILES) | activity change, positive = activation [%] | Potency
CCOc1ccc(-c2cc(C)n3nc(C(=O)Nc4ccc(C)c(C)c4)cc3n2)cc1 | -41.8 | 
Fc1ccc(-c2csc(=Nc3cccc(C(F)(F)F)c3)n2Cc2ccc3c(c2)OCO3)cc1 | -30.8 | 
O=C(NCc1cccc(Cl)c1)C1CCCN(c2nn3cc(-c4ccc(F)cc4)nc3s2)C1 (centres undefined) | -56.7 | 
Cc1ccc(N2C(=O)C(CC(=O)Nc3ccccc3)N(CCC3=CCCCC3)C2=O)cc1 (centres undefined) |  | 6.75 µM (active)
COc1ccc(OC)c(-c2nnc3ccc(-c4ccc(OC)c(O[C@@H]5CCOC5)c4)nn23)c1 | -32.3 | 
COc1cccc(NC(CNS(=O)(=O)c2ccc(Cl)cc2)c2ccccc2)c1 (centres undefined) | -76.1 | 
Cc1ccc(-c2nc3sc(CCNS(=O)(=O)c4cc(F)ccc4F)c(C)n3n2)cc1 | -58.8 | 
CC(=O)c1ccc(NC(=O)c2ccc(-c3nc(CSc4ccc(C)cc4)c(C)o3)cc2)cc1 | -63.7 | 
CCc1c(C)nc2nncn2c1NCc1ccc(OC)cc1 | -50.3 | 
O=C(NCCc1csc(-c2ccc(F)cc2)n1)c1cccc(F)c1 | -40 | 
COc1ccc(CNC(=O)c2c(Nc3ccccc3C)sc(C(=O)c3ccccc3)c2N)cc1 | -32.9 | 
Cc1cc(NC(=O)Cn2c(=O)oc3cc(S(=O)(=O)N4CCCC4)ccc32)ccc1Br | -28.5 | 
COC(=O)c1c(C)oc2ccc(N(C(=O)c3ccncc3)S(=O)(=O)c3ccc(OC)cc3)cc12 | -94.2 | 
CCc1ccc2oc(C(=O)NCCc3ccc(OC)c(OC)c3)cc(=O)c2c1 | -49.8 | 
CCN1C(=O)c2ccccc2Sc2ccc(NC(=O)Nc3ccc(Br)c(C)c3)cc21 | -81.9 | 
CCOC(=O)c1ccc(CN(Cc2ccc(C)cc2)S(=O)(=O)c2ccc(NC(C)=O)cc2)cc1 | -21.7 | 
O=C(CN1C(=O)C2(SCC(=O)N2c2cccc(Cl)c2)c2ccccc21)NCCc1ccccc1 (centres undefined) | -24.2 | 
CCCCCNS(=O)(=O)c1ccc(N2CCCCS2(=O)=O)cc1 | -92.2 | 
COc1cccc(C(=O)NC(c2ccc(Cl)cc2)c2cc(Cl)c3cccnc3c2O)c1 (centres undefined) | -28.6 | 
CCOc1ccc(C(=O)Nc2ccc3c(c2)CCCN3S(=O)(=O)c2ccc(C)cc2)cc1 | -48.7 | 

Structure (SMILES) | activity change, positive = activation [%] | Potency
Cc1ccc(C)c(N2CCN(C(=O)C3CCCN(S(=O)(=O)c4ccc5c(c4)oc(=O)n5C)C3)CC2)c1 (centres undefined) | -48.5 | 
CSc1cccc(NC(=O)C2CCN(S(=O)(=O)c3ccc4[nH]c5c(c4c3)CCCCC5)CC2)c1 | -16.3 | 
COc1ccc(CCNc2ncnc3onc(C)c23)c(OC)c1 | -71.8 | 
CCC1=Nc2cc(C(=O)NC3CCCC3)ccc2Sc2ccc(Cl)cc21 | -32.8 | 
CC(=O)Nc1cccc(NC(=O)CSc2nccn2Cc2ccccc2)c1 | -54.9 | 
Cc1ccc(C)c(NC(=O)Cn2c(-c3nonc3N)nc3ccccc32)c1 | -5.46 | 
Cn1cc(CNCC2CCN(c3ncc(C(=O)NO)cn3)CC2)c2ccccc21 | -1.6 | 
CC(=O)c1c(C)oc2ccc(N(C(=O)c3ccncc3)S(=O)(=O)c3ccc(F)cc3C)cc12 | -60.5 | 
CC1Cc2cc(S(=O)(=O)NCc3ccccc3Cl)ccc2N1C(=O)C1CCC1 (centres undefined) | -84.4 | 
Cc1cccc(NC(=O)Cn2c(=O)oc3cc(S(=O)(=O)N4CCCCCC4)ccc32)c1 | -34 | 
Cc1cccc(N2CCN(C(=O)c3ccc4c(c3)CCN4S(=O)(=O)c3ccccc3)CC2)c1C | -64.4 | 
Cc1ccc(Nc2ccc(N3CCN(C(=O)c4ccc([N+](=O)[O-])cc4Cl)CC3)nn2)cc1 | -30 | 
Cc1ccccc1Cn1c(=O)n(Cc2ccco2)c(=O)c2oc3ccccc3c21 | -7.53 | 
COc1ccc(C)cc1NC(=O)CN1CCCN(S(=O)(=O)c2ccc(Br)cc2)CC1 | -26.8 | 
CCc1ccc(CNC(=O)c2ccc3nc(SCc4ccc(F)cc4)n(C)c3c2)cc1 | -30.6 | 
CCOc1ccc(C(=O)NCc2ccc3c(c2)CCN3C(=O)c2ccccc2)cc1 | -14.1 | 
Cc1cccc(NC(=O)c2c(NC(=O)C(F)(F)F)sc3c2CCCCC3)c1 | -96.1 | 
CCN(C(=O)C1CCC(CNS(=O)(=O)c2cccc3nsnc23)CC1)c1ccccc1 (centres undefined) | -42.6 | 
Cc1ccc(CN2CCSc3ccc(C(=O)NCC(C)c4ccccc4)cc32)cc1 (centres undefined) | 7.41 | 
